Our source for the Potency values is PubChem BioAssay AID602357 (National Center for Advancing Translational Sciences (NCATS), 2012).

Results filed as inconclusive are left out. Calls of active or inactive are those of the source. Calls come from the whole dose curve; as a rule, active = well fitted inhibition curve with a large enough effect; inconclusive = small, poorly fitted or top-dose-only effect; inactive = no such curve, though single readings can be large or run the other way.

Chain of Luciferin 4-monooxygenase (Photinus pyralis) (P08659 whole entry, looked up): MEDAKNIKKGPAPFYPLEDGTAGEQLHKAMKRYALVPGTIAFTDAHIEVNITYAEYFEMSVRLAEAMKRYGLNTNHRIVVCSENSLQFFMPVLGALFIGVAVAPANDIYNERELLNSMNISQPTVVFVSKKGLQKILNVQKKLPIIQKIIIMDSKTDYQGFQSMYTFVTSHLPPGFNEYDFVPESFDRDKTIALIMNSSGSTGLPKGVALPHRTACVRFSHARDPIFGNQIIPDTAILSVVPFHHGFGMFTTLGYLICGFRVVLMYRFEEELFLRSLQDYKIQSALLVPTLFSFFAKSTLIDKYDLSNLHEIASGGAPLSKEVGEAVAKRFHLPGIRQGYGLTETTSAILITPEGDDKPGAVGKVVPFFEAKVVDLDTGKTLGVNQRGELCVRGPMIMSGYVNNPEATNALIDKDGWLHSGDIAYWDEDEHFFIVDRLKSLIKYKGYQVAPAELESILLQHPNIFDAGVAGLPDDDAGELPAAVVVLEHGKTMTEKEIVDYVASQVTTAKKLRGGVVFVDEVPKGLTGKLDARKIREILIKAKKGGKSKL

The test addresses Luciferin 4-monooxygenase (Photinus pyralis) (UniProt P08659). Briefly: FLuc inhibitory activity for the follow-up compounds in a biochemical assay with Km concentrations of substrate. Particulars: purified FLuc, Km substrates, luminescence; series mostly up to 57.5 µM. The text has this:
NCGC Assay Overview: Firefly (Photinus pyralis) luciferase is one of the most commonly used transcriptional reporters. It is considered one of the more dynamically responsive reporters - that is, responsive to changes in reporter transcription - as it requires no post-translational modifications and is enzymatically active directly after protein synthesis (Wood, 1998). With no endogenous expression in mammalian cells and without the requirement of external excitation, it offers very little background signal, thus generally providing excellent signal to background for most assays. Previous profiling work to determine the prevalence of compounds that affect FLuc enzymatic activity (PubChem AID 411) identified that ~3% of the MLSMR library (then at ~72K) inhibited FLuc. […] Of the compounds identified in this profile that inhibited FLuc, 151 compounds were selected for further analysis, in an effort to better understand their mode of inhibiting FLuc. The assay described here confirms the FLuc inhibitory activity of the 151 compounds.
NCGC Assay Protocol Summary: Reagents: 50mM Tris acetate, pH 7.5; 10mM Mg acetate; 10uM D-luciferin (Sigma #L9504); 10uM ATP; 0.01% Tween-20; 0.05% BSA; 10nM P. pyralis luciferase (Sigma #L9506) Control compounds used were two known firefly luciferase inhibitors (3-(5-(3-chlorophenyl)-1,2,4-oxadiazol-3-yl)benzoic acid and 5-(2-fluorophenyl)-3-phenyl-1,2,4-oxadiazole), and DMSO. Three microliters containing firefly luciferase substrates in buffer (final concentrations: 50mM Tris acetate, pH 7.5, 10mM Mg acetate, 0.01% Tween-20, 0.05% BSA, 10uM D-luciferin, and 10uM ATP) are dispensed into each well of a Greiner white, solid-bottom 1536-well format plate using a flying reagent dispenser (FRD). These assay plates were then treated with 23nL of compound or DMSO using a Kalypsys pin tool, which allows for delivery of a 12-point intraplate titration of each compound to the assay plate (quantitative HTS), with a final compound concentrations ranging from approximately ~60uM to 0.3nM. One microliter of firefly luciferase in 500mM Tris-acetate buffer was then delivered by FRD to each well for a final enzyme concentration of 10nM. Luciferase activity was then measured using a ViewLux CCD imager (PerkinElmer), with an average exposure time of 2-30 seconds (2X binning, medium/high gain).
Regarding `Cc1ccc(C(=O)Nc2cccc(C(=O)O)c2)cc1S(=O)(=O)N1CCOCC1`, the Potency was 0.291 µM (active).
For the compound `COc1cc(C(=O)Nc2cc(C)c(O)c(-c3nc4ccccc4s3)c2)cc(OC)c1OC`, the Potency result was “inactive”.
Regarding `O=C(Nc1ccccc1C(=O)Nc1ccccc1C(=O)O)c1ccccc1`, the Potency was 16.3 µM (active).
Consider `O=C(O)c1cccc(NC(=O)c2ccc(COc3ccc(Cl)cc3)cc2)c1`, for which the Potency was 3.66 µM (active).
Then `O=C(O)c1ccccc1NC(=O)c1ccccc1Nc1ccccc1`, with 18.3 µM (active).
Next, `c1ccc2sc(-c3ccc4c(c3)OCO4)nc2c1`: 0.326 µM (active); `O=C(Nc1ccccc1C(=O)O)c1cc(S(=O)(=O)Nc2ccccc2)ccc1Cl`: “inactive”.
Then `CCOc1ccc(C(=O)Nc2cccc(C(=O)O)c2)cc1Cl`, with 0.058 µM (active).
Take `COc1ccc(C(=O)Nc2ccccc2C(=O)Nc2ccccc2C(=O)O)cc1`: the Potency is 0.58 µM (active).
Next, `O=C(O)c1ccc(NC(=O)c2cccc(NC(=O)c3cccs3)c2)cc1`: 9.19 µM (active); `O=C(O)c1cccc(NC(=O)c2ccc(S(=O)(=O)c3ccccc3)cc2)c1`: 5.8 µM (active); `O=C(COC(=O)c1ccccc1[N+](=O)[O-])c1ccc2c(c1)OCO2`: 0.0058 µM (active).
Then `COc1ccc2nc(NC(=O)c3ccc([N+](=O)[O-])o3)sc2c1`, with 3.66 µM (active); and `CC(C)CC(=O)Nc1cccc(C(=O)Nc2ccccc2C(=O)O)c1`, with 18.3 µM (active); and `COc1ccc2nc(NC(=O)c3ccc4ncsc4c3)sc2c1`, with 1.63 µM (active).
Next, `Cc1c(NC(=O)C(C)(C)C)cccc1-c1nc2ccccc2s1`: 3.26 µM (active); `COc1ccc2nc(NC(=O)c3nc(S(=O)(=O)Cc4ccc(C)cc4)ncc3Cl)sc2c1`: “inactive”.
`COc1ccccc1C(=O)Nc1ccc(C(=O)O)cc1`: the Potency result was “inactive”.
For the compound `Oc1ccc(-c2nc3ccccc3s2)c(O)c1`, the Potency was 6.51 µM (active).
Consider `Cc1cccc(C(=O)Nc2ccccc2C(=O)Nc2ccc(C(=O)O)cc2)c1`, for which the Potency was 11.6 µM (active).
Next, `O=C(Nc1ccc(Cl)cc1-c1nc2ccccc2s1)c1ccco1`: “inactive”.
Then `CC(=O)Nc1cccc(C(=O)Nc2ccccc2C(=O)O)c1`, with 32.6 µM (active); and `O=C(O)c1ccc(NC(=O)c2cc(S(=O)(=O)N3CCCCC3)c(Cl)cc2Cl)cc1`, with “inactive”; and `O=C(Nc1ccccc1C(=O)O)c1ccc(NC(=O)C2CCCO2)cc1` (stereo not given), with 16.3 µM (active).
Next, `COc1ccc2nc(NC(=O)c3cnccn3)sc2c1`: 2.91 µM (active); `CC(=O)Oc1ccc(C(=O)Nc2ccccc2C(=O)Nc2ccc(C(=O)O)cc2)cc1`: 5.8 µM (active); `COc1ccc(CC(=O)Nc2cccc(C(=O)Nc3ccccc3C(=O)O)c2)cc1OC`: 41.1 µM (active).
Regarding `O=C(Nc1ccccc1C(=O)O)c1ccc(NC(=O)C2CCCCC2)cc1`, the Potency is 11.6 µM (active).
Then `COc1ccc(Br)cc1C(=O)Nc1ccc(C(=O)O)cc1`, with “inactive”.
Then `CC(=O)Oc1ccc(C(=O)Nc2ccccc2C(=O)Nc2cccc(C(=O)O)c2)cc1`, with 6.51 µM (active).
Next, `COc1cc(OC)cc(-c2nc3ccccc3s2)c1`: 6.51 µM (active).
For the compound `CN(C)c1cccc(C(=O)Nc2ccc(-c3nc4ccccc4s3)cc2)c1`, the Potency is 2.91 µM (active).
For `Cc1ccc(C(=O)Nc2ccc(C(=O)O)cc2)cc1S(=O)(=O)NCc1ccccc1`, the Potency result was “inactive”.
Then `CCOc1ccc2nc(NC(=O)Cc3cccs3)sc2c1`, with 10.3 µM (active).
Next, `Cc1c(NS(C)(=O)=O)cccc1-c1nc2ccccc2s1`: 8.19 µM (active).
Then `Cn1c(N/N=C/c2cc3ccccc3nc2Cl)nc2ccccc21`, with 0.058 µM (active); and `Nc1ccc2nc(-c3ccc(O)cc3)sc2c1`, with 0.41 µM (active).
For the compound `COc1ccc(C(=O)Nc2ccccc2C(=O)N/N=C/c2ccc(O)c(OC)c2)cc1`, the Potency is 0.0037 µM (active).
As for `Cc1ccc(C(=O)Nc2cccc(C(=O)O)c2)cc1S(=O)(=O)N1CCCC1`, the Potency is 0.058 µM (active).
Then `COc1cc(OC)cc(C(=O)Nc2ccccc2-c2nc3ccccc3s2)c1`, with “inactive”.
